Assay results from PubChem BioAssay (EPA / NIEHS).
Inconclusive results are not listed. Active and inactive are the calls of the source. How the source made its calls, unless noted: active means hit-call score of the fitted dose curve at least 0.9, where 1 is the maximum; inconclusive means response in the unintended direction; inactive means score below 0.9.

molecular target: Nuclear receptor subfamily 1 group I member 3 (Homo sapiens) (UniProt Q14994); test: ATG_CAR_TRANS: Attagene TRANS-FACTORIAL HepG2 Assay for human Constitutive Androstane Receptor (CAR) (AID 2282969); settings: HepG2 Attagene TRANS-FACTORIAL CAR reporter;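 further: activators raise reporter mRNA above DMSO so AC50 marks induction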
Outline: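 Readout is reporter mRNA induction, quantified by fluorescent primer extension and capillary electrophoresis after RT-PCR. Cells were HepG2 transiently carrying chimeric NR-Gal4 constructs with GAL4-UAS reporters, treated for 24 h; activity scored upward from DMSO.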

Sequence of Nuclear receptor subfamily 1 group I member 3 (Homo sapiens) (Q14994 whole entry, looked up, the tested form may be a part): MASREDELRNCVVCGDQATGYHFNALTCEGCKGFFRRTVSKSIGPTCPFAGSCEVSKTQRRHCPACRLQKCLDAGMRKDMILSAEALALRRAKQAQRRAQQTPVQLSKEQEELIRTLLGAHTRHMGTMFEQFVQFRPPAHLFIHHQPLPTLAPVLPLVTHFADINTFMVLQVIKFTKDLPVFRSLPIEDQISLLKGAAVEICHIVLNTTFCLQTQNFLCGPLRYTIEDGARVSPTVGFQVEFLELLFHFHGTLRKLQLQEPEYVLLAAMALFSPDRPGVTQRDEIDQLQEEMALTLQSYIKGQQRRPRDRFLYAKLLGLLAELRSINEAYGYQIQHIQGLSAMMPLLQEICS

outcome, inactive:
CCC(C)S (configuration not stated)
CCCCCCC(CO)CCCC (configuration not stated)
CCN(CC)C(=O)N(CC)CC
N#Cc1ccc(CC(=O)c2cccc(C(F)(F)F)c2)cc1
NC1CCCCC1N (configuration not stated)
CC(C)(CO)[C@@H](O)C(=O)NCCC(=O)O
CN(C)c1cccc(O)c1
N[C@@H](Cc1cc(I)c(Oc2cc(I)c(O)c(I)c2)c(I)c1)C(=O)O
O=C(c1ccccc1)C(O)c1ccccc1 (configuration not stated)
C[Si]1(C)O[Si](C)(C)O[Si](C)(C)O1
C=CCCC(=O)/C=C/C1C(C)=CCCC1(C)C (configuration not stated)

molecular target: Estrogen receptor (Homo sapiens) (UniProt P03372); test: ATG_ERa_TRANS: Attagene TRANS-FACTORIAL HepG2 Assay for human Estrogen Receptor alpha (ERa) (AID 2282970); settings: HepG2 Attagene TRANS ERa GAL4 reporter, mRNA
Outline: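 HepG2 cells transiently transfected with multiplexed GAL4-UAS reporter units read out chimeric NR-Gal4 activity. After 24 h compound exposure, reporter mRNA was quantified by RT-PCR, 6-FAM labeling, HpaI digestion and capillary electrophoresis, relative to DMSO.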

Sequence of Estrogen receptor (Homo sapiens) (P03372 whole entry, looked up, the tested form may be a part): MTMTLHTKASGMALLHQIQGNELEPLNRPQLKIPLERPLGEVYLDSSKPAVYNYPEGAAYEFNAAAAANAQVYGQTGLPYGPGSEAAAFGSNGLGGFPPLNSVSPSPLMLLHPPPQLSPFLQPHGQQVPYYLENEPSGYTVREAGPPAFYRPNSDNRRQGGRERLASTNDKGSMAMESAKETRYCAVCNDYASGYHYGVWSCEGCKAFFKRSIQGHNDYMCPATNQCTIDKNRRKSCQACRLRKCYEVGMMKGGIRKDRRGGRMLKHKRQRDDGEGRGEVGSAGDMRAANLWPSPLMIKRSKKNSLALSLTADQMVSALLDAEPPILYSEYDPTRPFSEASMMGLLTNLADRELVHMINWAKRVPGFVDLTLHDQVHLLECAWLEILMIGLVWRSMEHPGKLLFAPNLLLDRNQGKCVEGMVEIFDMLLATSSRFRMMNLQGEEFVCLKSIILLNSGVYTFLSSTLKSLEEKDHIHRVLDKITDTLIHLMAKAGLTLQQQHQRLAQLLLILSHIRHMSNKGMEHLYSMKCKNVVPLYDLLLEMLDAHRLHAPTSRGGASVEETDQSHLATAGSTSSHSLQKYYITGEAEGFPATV

outcome, inactive:
COC(=O)C=C(C)CCC=C(C)C
O=[N+]([O-])c1cccc(Cl)c1
CCCCC1(COC(=O)CCC(=O)O)C(=O)N(c2ccccc2)N(c2ccccc2)C1=O
CC(C)(CO)[C@@H](O)C(=O)NCCC(=O)O

molecular target: Steroid hormone receptor ERR1 (Homo sapiens) (UniProt P11474); test: ATG_ERRa_TRANS: Attagene TRANS-FACTORIAL HepG2 Assay for human Estrogen-Related Receptor alpha (ERRa) (AID 2282971); settings: HepG2 Attagene TRANS reporter, ERRa transactivation
Outline: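 HepG2 cells transiently transfected with GAL4-UAS reporter units and chimeric NR-Gal4 constructs; after 24 hour compound incubation, reporter mRNA quantified by RT-PCR, fluorescent labelling and capillary electrophoresis, gain of signal versus DMSO.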

Sequence of Steroid hormone receptor ERR1 (Homo sapiens) (P11474 whole entry, looked up, the tested form may be a part): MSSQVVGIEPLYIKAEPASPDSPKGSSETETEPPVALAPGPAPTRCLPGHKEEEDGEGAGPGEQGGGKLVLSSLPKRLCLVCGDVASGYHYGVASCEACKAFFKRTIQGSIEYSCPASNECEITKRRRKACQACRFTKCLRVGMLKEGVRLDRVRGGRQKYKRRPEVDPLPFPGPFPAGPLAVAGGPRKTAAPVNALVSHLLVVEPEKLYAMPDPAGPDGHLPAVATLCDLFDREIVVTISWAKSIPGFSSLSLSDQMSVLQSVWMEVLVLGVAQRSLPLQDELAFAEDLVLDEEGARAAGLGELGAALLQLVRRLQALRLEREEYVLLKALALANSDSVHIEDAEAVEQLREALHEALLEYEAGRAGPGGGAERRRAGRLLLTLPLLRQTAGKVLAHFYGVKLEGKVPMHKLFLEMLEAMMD

outcome, inactive:
CCCN(CCC)S(=O)(=O)c1ccc(C(=O)O)cc1
COC(=O)C=C(C)CCC=C(C)C
CC(C)(N=C=O)c1cccc(C(C)(C)N=C=O)c1
N#Cc1ccc(CC(=O)c2cccc(C(F)(F)F)c2)cc1
O=[N+]([O-])c1cccc(Cl)c1
NC1CCCCC1N (configuration not stated)
OCCCCC(O)CO (configuration not stated)
O=C(O)CCCCCCCCCCCC(=O)O
C[Si]1(C)O[Si](C)(C)O[Si](C)(C)O1

molecular target: X-box-binding protein 1 (Homo sapiens) (UniProt P17861); test: ATG_Xbp1_CIS: Attagene CIS-FACTORIAL HepG2 Assay for human X-box Binding Protein 1 (XBP1) (AID 2282972; active means hit-call score of the fitted dose curve at least 0.9, where 1 is the maximum; inactive means score below 0.9); settings: HepG2 XBP1 cis-element reporter, Attagene multiplex; actives raise or lower the signal
Outline: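 Fluorescence-labelled cDNA fragments from reporter transcripts, separated by capillary electrophoresis, give the signal. Source: HepG2 cells transfected with promoter-driven reporter units, harvested 24 h post-dose. DMSO served as reference for bidirectional curve fitting.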

Sequence of X-box-binding protein 1 (Homo sapiens) (P17861 whole entry, looked up, the tested form may be a part): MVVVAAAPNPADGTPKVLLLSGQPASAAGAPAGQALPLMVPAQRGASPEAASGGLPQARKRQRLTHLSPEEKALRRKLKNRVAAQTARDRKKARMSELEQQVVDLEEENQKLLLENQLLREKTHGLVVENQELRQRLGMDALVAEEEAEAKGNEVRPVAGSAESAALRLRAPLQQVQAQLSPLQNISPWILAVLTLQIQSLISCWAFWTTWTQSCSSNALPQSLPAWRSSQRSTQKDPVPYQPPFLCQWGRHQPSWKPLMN

outcome, inactive:
C[Si](C)(C)O[Si](C)(C)C
CCCN(CCC)S(=O)(=O)c1ccc(C(=O)O)cc1
C=C1CC[C@H](O)C/C1=C/C=C1\CCC[C@]2(C)[C@@H]([C@H](C)/C=C/[C@H](C)C(C)C)CC[C@@H]12
CCN(CC)C(=O)N(CC)CC
COC(=O)c1ccc([N+](=O)[O-])cc1
c1ccc2[nH]cnc2c1
CC(C)(N=C=O)c1cccc(C(C)(C)N=C=O)c1
N#Cc1ccc(CC(=O)c2cccc(C(F)(F)F)c2)cc1
O=[N+]([O-])c1cccc(Cl)c1
CCCCC1(COC(=O)CCC(=O)O)C(=O)N(c2ccccc2)N(c2ccccc2)C1=O
Nc1ccc2cc(S(=O)(=O)O)cc(O)c2c1N=Nc1ccccc1C(F)(F)F
NC1CCCCC1N (configuration not stated)
CCC1(C)NC(=O)NC1=O (configuration not stated)
CC1C2CC(CC2C2CCCC(O)C2)C1(C)C (configuration not stated)
CCCC(O)C(O)CO (configuration not stated)
CC(C)CC(C)CC(O)CC(C)C (configuration not stated)
CCOC(=O)C(C#N)=C(c1ccccc1)c1ccccc1
Cc1ccc(S(N)(=O)=O)cc1
CC1(C)O[C@@H]2C[C@H]3[C@@H]4CCC5=CC(=O)C=C[C@]5(C)[C@@]4(F)[C@@H](O)C[C@]3(C)[C@]2(C(=O)CO)O1
CC(C)(CO)[C@@H](O)C(=O)NCCC(=O)O
Cc1c(Cl)cccc1[N+](=O)[O-]
CC1(C)COCN1
CC(C)Nc1nc(N)nc(Cl)n1
OCCCCC(O)CO (configuration not stated)
Cc1cc(=O)oc2cc(N(C)C)ccc12
CS(=O)(=O)OCCCCOS(C)(=O)=O
CCOC(=O)C1OC1c1ccccc1 (configuration not stated)
CCOc1ccc(N=Nc2ccc(C=Cc3ccc(N=Nc4ccc(OCC)cc4)cc3S(=O)(=O)O)c(S(=O)(=O)O)c2)cc1
CN(C)c1cccc(O)c1
O=C(O)CCCCCCCCCCCC(=O)O
N[C@@H](Cc1cc(I)c(Oc2cc(I)c(O)c(I)c2)c(I)c1)C(=O)O
O=C(c1ccccc1)C(O)c1ccccc1 (configuration not stated)
C[Si]1(C)O[Si](C)(C)O[Si](C)(C)O1
C=CCCC(=O)/C=C/C1C(C)=CCCC1(C)C (configuration not stated)

tested on: not listed separately; test: ATG_M_19_TRANS: Attagene TRANS-FACTORIAL HepG2 Assay for M19 Transcription Factor (Internal Marker) (AID 2282974); settings: HepG2 Attagene TRANS-FACTORIAL M19 internal marker reporter
Outline: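 Measured here: internal-marker reporter transcript from HepG2 cells transfected with MRTUs, harvested at 24 h. cDNA PCR products were 6-FAM labelled by primer extension, cut with HpaI for 2 h at 37 C, and resolved by CE.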

outcome, inactive:
C[Si](C)(C)O[Si](C)(C)C
CCCN(CCC)S(=O)(=O)c1ccc(C(=O)O)cc1
CCC(C)S (configuration not stated)
CCCCCCC(CO)CCCC (configuration not stated)
c1ccc2[nH]cnc2c1
Nc1ccc2cc(S(=O)(=O)O)cc(O)c2c1N=Nc1ccccc1C(F)(F)F
CCC1(C)NC(=O)NC1=O (configuration not stated)
CCCC(O)C(O)CO (configuration not stated)
CC(C)CC(C)CC(O)CC(C)C (configuration not stated)
CC1(C)O[C@@H]2C[C@H]3[C@@H]4CCC5=CC(=O)C=C[C@]5(C)[C@@]4(F)[C@@H](O)C[C@]3(C)[C@]2(C(=O)CO)O1
Cc1c(Cl)cccc1[N+](=O)[O-]
CC1(C)COCN1
CCCOC(=O)c1c(Cl)c(Cl)c(Cl)c(Cl)c1C(=O)OCCC
CC(C)Nc1nc(N)nc(Cl)n1
OCCCCC(O)CO (configuration not stated)
CS(=O)(=O)OCCCCOS(C)(=O)=O
CCOC(=O)C1OC1c1ccccc1 (configuration not stated)
CCOc1ccc(N=Nc2ccc(C=Cc3ccc(N=Nc4ccc(OCC)cc4)cc3S(=O)(=O)O)c(S(=O)(=O)O)c2)cc1
CN(C)c1cccc(O)c1
O=C(O)CCCCCCCCCCCC(=O)O
N[C@@H](Cc1cc(I)c(Oc2cc(I)c(O)c(I)c2)c(I)c1)C(=O)O
O=C(c1ccccc1)C(O)c1ccccc1 (configuration not stated)
C[Si]1(C)O[Si](C)(C)O[Si](C)(C)O1
COc1cc(Cl)c(OC)cc1N
